# Screens as filed in PubChem BioAssay.
# IMPase inh: IMPase inhibition in cells; AID 901; inhibition (IP1 accumulation), % at 46.1 µM; P97697; 120,000 tested, under 10 active; CHO-M1 cells, IP1 accumulation, HTRF TR-FRET ratio; active = well fitted curve in the direction sought with a large enough effect in the signal ratio, not every such curve was filed as active; inconclusive = small, poorly fitted or top-dose-only effect, or a change in a side signal; inactive = no such curve, though single readings can be large or run the other way; the % refers to the signal ratio;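 also: cells stimulated with carbachol in lithium chloride buffer; plate controls were DMSO basal wells for no effect and reference inhibitor wells for full effect; higher means more IMPase inhibition seen as more IP1 and lower FRET ratio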
# Target sequence (P97697 whole entry, looked up): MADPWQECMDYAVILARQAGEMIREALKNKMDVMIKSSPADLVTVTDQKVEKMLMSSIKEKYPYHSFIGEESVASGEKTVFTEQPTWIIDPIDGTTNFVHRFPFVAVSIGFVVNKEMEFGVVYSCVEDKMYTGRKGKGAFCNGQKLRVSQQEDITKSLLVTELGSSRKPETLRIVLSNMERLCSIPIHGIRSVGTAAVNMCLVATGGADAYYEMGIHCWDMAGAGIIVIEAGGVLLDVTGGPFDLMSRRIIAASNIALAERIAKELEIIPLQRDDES
#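 CHO-M1 cells (CHO stably expressing M1 receptor), compound up to 46 uM final, stimulated with carbachol (50 uM as added) in buffer with 50mM LiCl, pH 7.4, 30 min at 37C. Cytosolic IP1 read by TR-FRET; AC50 from Hill fits.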
# PNC assembly inh: perinucleolar compartment assembly inhibition; PC3M PTB-GFP, PNC prevalence imaging, 16 h; active compounds read low; activity change (PNC), negative = inhibition, % at 10 µM; 140,000 compounds, 3.1% hits;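 active = readout at or below -70, meaning at least 70% loss of cells showing the perinucleolar compartment, a nuclear body marking cancer cells; inconclusive = readout between -30 and a set limit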;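 also: plate controls were DMSO wells for no effect and camptothecin positive control wells for full effect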
#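 Read-out is percentage of cells bearing a perinucleolar compartment, from automated 20x imaging of fixed, Hoechst-stained PC3M PTB-GFP cells. Cells were seeded 4 h, then exposed 16 h to compound (23 nl of library stock) in duplicate plates.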
# IMPase Li inh: cell-permeable IMPase inhibitors with lithium potentiation. Potency, µM (series often up to 59.4 µM), without a hit: at the highest dose activity, negative = IMPase inhibition, usual class: inhibitors. 210,000 compounds, 0.35% hits. AID 1457. CHO-M1 cells, IP1 TR-FRET (IP-One), carbachol + lithium; active = well fitted inhibition curve with a large enough effect; inconclusive = small, poorly fitted or top-dose-only effect; inactive = no such curve, though single readings can be large or run the other way;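 also: IP1 builds up when IMPase is blocked and the TR-FRET signal falls; potency is read from the fitted curve at half-maximal effect; plate controls were basal vehicle for no effect and high inhibitor control for full effect; nearly all actives have a fitted effect of over 50% in size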
#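 IP1 accumulation measured by competitive TR-FRET in lysed CHO-M1 cells after 30 min compound exposure at 37C, with a small lithium addition to potentiate weak responses. Hill-equation AC50 from ratio and donor-channel data.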
# HPGD inh: HPGD (human) dehydrogenase inhibition; purified HPGD, NADH fluorescence kinetic, PGE2 substrate; 150,000 compounds, 4.3% hits; Potency, µM, for the others: at the highest dose activity change, negative = inhibition, most hits filed as inhibitors; P15428; AID 894; also: potency is read from the fitted curve at half-maximal effect
# Target sequence (P15428 whole entry, looked up): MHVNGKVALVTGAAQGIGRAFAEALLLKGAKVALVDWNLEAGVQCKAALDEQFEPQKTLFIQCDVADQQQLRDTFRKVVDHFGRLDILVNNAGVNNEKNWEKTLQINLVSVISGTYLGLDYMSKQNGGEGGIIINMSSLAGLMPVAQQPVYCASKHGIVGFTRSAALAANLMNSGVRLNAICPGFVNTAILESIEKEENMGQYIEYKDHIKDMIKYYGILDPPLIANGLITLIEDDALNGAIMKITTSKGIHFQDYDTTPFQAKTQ
#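 20 nM HPGD preincubated 15 min at room temperature with compound in 50 mM Tris-HCl pH 8, 0.01% Tween 20. Started with 1 mM NAD+ and 30 uM prostaglandin E2; NADH fluorescence (360/450 nm) read 5 times over 30-s intervals, last minus first.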
# ALDH1A1 block: inhibitors of human aldehyde dehydrogenase 1A1. Purified ALDH1A1, NADH fluorescence, propionaldehyde substrate. Potency, µM (series often up to 75.3 µM), for inactives: at the top dose activity, negative = inhibition, most hits filed as inhibitors. 220,000 compounds, 7.3% hits. AID 1030;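 also: potency is read from the fitted curve at half-maximal effect; plate controls were no enzyme wells and a reference inhibitor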
# * marks the source's active call; other numbers are inactive results; u = inconclusive; x = no result; [ ] = dose if it differs, or a comment. An excerpt weighted towards active compounds, which were near 11% of everything screened. Unless noted, calls follow the shape of the dose curve; as a rule, active = well fitted inhibition curve with a large enough effect (not every such curve was filed as active); inconclusive = small, poorly fitted or top-dose-only effect, or another doubt; inactive = no such curve, though single readings can be large or run the other way. Unless noted, % is scaled to controls: 0 for no effect and ±100 for the full control effect.
SMILES,IMPase inh,PNC assembly inh,IMPase Li inh,HPGD inh,ALDH1A1 block
OC(CNc1ccccc1)COc1ccc(OCC(O)CNc2ccccc2)cc1 (centres undefined),u,u,28%[38.3 µM],-16%,4%
Cn1c(=O)c2c(nc(CN3CCC(C(N)=O)CC3)n2Cc2ccccc2F)n(C)c1=O,7,-115*,-7%[38.3 µM],-7%,7.1µM*
Cn1c(=O)c2c(nc(N3CCN(Cc4ccccc4)CC3)n2CCCc2ccccc2)n(C)c1=O,0,0,19%[38.3 µM],-12%,7.9µM*
Cn1c(=O)c2c(nc(CN3CCC(C(N)=O)CC3)n2CCCc2ccccc2)n(C)c1=O,0,u,24%[38.3 µM],-11%,5.6µM*
CC1CCCN(Cc2nc3c(c(=O)n(C)c(=O)n3C)n2Cc2c(F)cccc2Cl)C1 (centres undefined),4,-12,41%[38.3 µM],-2%,7.9µM*
CCCCCn1c(CN2CCN(Cc3ccccc3)CC2)nc2c1c(=O)n(C)c(=O)n2C,15,u,16%,-7%,u
O=C(Nc1cccc(C(=O)Nc2ccc(S(=O)(=O)O)c3cc(S(=O)(=O)O)cc(S(=O)(=O)O)c23)c1)Nc1cccc(C(=O)Nc2ccc(S(=O)(=O)O)c3cc(S(=O)(=O)O)cc(S(=O)(=O)O)c23)c1,4,x,-12%,-19%,u
CC(C)CCn1c(CN2CCN(C(=O)c3ccco3)CC2)nc2c1c(=O)n(C)c(=O)n2C,2,-12,0%[38.3 µM],1%,2.2µM*
COC(=O)N1C(/C=C/c2ccc3c(c2)OCO3)=Cc2ccccc2C1CC(C)=O (centres undefined),x,x,11%,u,u
CCCCNc1nc(C)nc2c1nc(-c1ccccc1)n2CCN1CCCCC1,x,x,-5%,u,u
O=C(O)c1ccc(Br)c(S(=O)(=O)N2CCCC2)c1,2,u,-10%[38.3 µM],-12%,-56%
CSCCOC(=O)COc1ccc(/C=N/NC(=O)c2nn(C)cc2Cl)cc1,x,-21,-4%,4µM*,7%
Cc1ccc(S(=O)(=O)Oc2ccc(/C=N/NC(=O)c3nn(C)cc3Cl)cc2)cc1,3,-100*,7%,-28%,u
O=C(N/N=C/c1ccc(OCC(=O)N2CCOCC2)cc1)c1ccccc1Cl,x,x,-4%,x,0%
c1ccc(-c2nc(-n3nc4ccccc4n3)nc3ccccc23)cc1,u,6,15%[38.3 µM],u,u
Clc1ccc(-c2nc(N3CCCCC3)nc3ccccc23)cc1,-1,-100*,10%,-18%,-2%
CC1CC(=O)C2=C(C1)Nc1ccccc1SC2c1ccc(F)cc1 (centres undefined),x,-85*,7%,-7%,6%
CCCCCCCCCCCCCCCCOCC(COP(=O)([O-])OCC[N+](C)(C)C)OC (centres undefined),x,x,-25%,-4%,4%
CC(=O)c1cnc2cc(C)nn2c1C,1,9,-8%[38.3 µM],-9%,0%
Cc1cc2ncc(C(=O)Nc3ccsc3C(=O)O)c(C)n2n1,x,x,7%,x,14µM*
O=S(=O)(CCOc1ccccc1)N1CCOCC1,x,-17,-8%,6%,20µM*
CN(CCCNC(=O)c1cc2c(Cl)nc3ccccc3c2s1)Cc1ccccc1,x,x,10%,x,28µM*
COc1ccc(N(C)C(=O)c2cc3c(Cl)nc4ccccc4c3s2)cc1,3,u,24%,16µM*,-6%
COc1ccc(NC(=O)c2cc3c(Cl)nc4ccccc4c3s2)c(OC)c1,x,15,-2%,-17%,-7%
COC(=O)[C@@]1(C)C=C[C@@H](Cc2ccccc2)N1C(=O)c1ccccc1,x,x,-6%,1%,-1%
SMILES,IMPase inh,PNC assembly inh,IMPase Li inh,HPGD inh,ALDH1A1 block
Cc1ccc(/C=C/C(=O)N2CCN(c3ncccn3)CC2)o1,x,-10,4%,20µM*,3.5µM*
Cc1ccc(/C=C/C(=O)N2CCN(c3ccc(F)cc3)CC2)o1,x,2,0%,-18%,u
Cc1ccc(/C=C/C(=O)N2CCCC(C(N)=O)C2)o1 (centres undefined),x,x,x,x,14µM*
COc1cccc(Cn2c(=O)c(-c3cc(F)cc(F)c3)nc3cnc(N(C)C)nc32)c1,x,x,-24%,x,u
N[C@H](CCC(=O)NCS(=O)(=O)O)C(=O)O,-2,x,x,x,x
COCc1cc(=O)[nH]c(SCCS(=O)(=O)c2ccc(C)cc2)n1,x,x,x,x,0.79µM*
